# From PubChem BioAssay AID1347076 (National Center for Advancing Translational Sciences (NCATS), 2019)
# Among all 400,000 compounds or so, about 13,000 (3.2%) were called active. Not shown: some 18% with an inconclusive outcome. Many of the other results were omitted from the sample, so actives are more common in it than they were. A number with no mark means an inactive call. The call rests on the fitted dose curve; in most records, active means well fitted cell-killing curve with a large enough effect; inconclusive means small, poorly fitted or top-dose-only effect, or effect the other way; inactive means flat fitted curve, though single readings scatter.
# Assay: qHTS assay for MDR1-selective chemotherapeutics: Primary screen using the drug-selected MDR subline cells KB-V1; further: nearly all actives have a fitted effect of over 60% in size
# Conditions: KB-V1 MDR cells viability, CellTiter-Glo, 72 h; series mostly up to 46.1 µM; activity change, negative = cytotoxicity: at the top concentration
# How it was run: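 Compound-treated KB-V1 multidrug-resistant cells, 72 h, 37 degrees C; viability by CellTiter-Glo. Fitted qHTS curves give the values.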
# On the % scale 0 is the no-effect control and ±100 the full control effect; potency means the concentration at half of the fitted maximal effect.
Compound,"activity change, negative = cytotoxicity [%]",Potency
COc1ccc(S(=O)(=O)Nc2cc3c(C(=O)OC(C)C)c(C)oc3c3ccccc23)cc1,,5.17 µM (active)
COc1ccc(OCCNC(=O)c2cc(C3CC3)nc3c2cnn3C(C)C)cc1,,8.2 µM (active)
CC(Nc1nc(C(F)(F)F)nc2ccccc12)c1cccs1 (stereo not given),-18.5,
CSc1ccc(CN2CCC2(C)C(=O)NCc2ccccc2Br)cc1 (stereo not given),-11.6,
O=C(/C=C/[C@H]1O[C@@H](n2cnc3c(NC(=O)c4ccccc4)ncnc32)[C@H](O)[C@@H]1O)NCc1ccccc1,-15.7,
CN(C)CCCOc1ccc(-c2ccc3nccn3c2)cn1,5.43,
COC(=O)c1c(-c2cccs2)csc1NC(=O)CSc1ncnc2sc(C)c(C)c12,,18.4 µM (active)
CC1=C(C(=O)N2CCOCC2)CC(CC(=O)NCCN2CCOCC2)C(=O)N1CCC1=CCCCC1 (stereo not given),63.2,
O=C(NCCN1CCOCC1)c1ccc2c(c1)N(Cc1ccc(Cl)cc1)CCS2,2.02,
COc1ccc2c(CN3CCN(S(=O)(=O)c4cccs4)CC3)cc(=O)oc2c1,,13 µM (active)
COc1ccc(NC(=O)Cn2c(=O)cc(C)c3c(C)nn(-c4cccc(Cl)c4C)c32)cc1OC,4.25,
CC(NC(=O)c1ccccc1F)c1cccc2ccccc12 (stereo not given),-13.6,
CCN(CC)S(=O)(=O)c1ccc(N(C)Cc2cccc(OC)c2OC)nc1,,6.51 µM (active)
CC(C)(C)OC(=O)N(Cc1ccccc1)Cc1ccc(OCc2cccc(NC(=O)c3ccccc3)c2)cc1,-2.42,
O=[N+]([O-])c1cc(C(F)(F)F)ccc1NN=C1CCCC1,28.7,
O=C(CN1C(=O)c2cccc3cccc1c23)Nc1ccccc1,-9.9,
COc1cccc(NC(=O)Nc2ccc(F)cc2)c1,-8.98,
O=C(Nc1ccccc1Br)c1cc(CN2CCCC2)on1,-8.6,
Cc1ccnc(N2CCCC(C(=O)NC3CC3)C2)n1 (stereo not given),-14.5,
Cc1ccc(-c2cnc(C(O)c3cccc(C)c3C)[nH]2)cc1 (stereo not given),0.531,

Compound,"activity change, negative = cytotoxicity [%]",Potency
COc1ccc(CNC(=O)c2c(C)cc(=O)oc2C)cc1OC,13.8,
CN(c1ccccc1)S(=O)(=O)c1cc(C(=O)OCC(=O)N2CCN(C(=O)c3ccco3)CC2)ccc1Cl,-22.2,
Cc1nnc2n1N=C(c1ccccc1)CS2,7.55,
Cc1ccc(-c2nc3cccc(C)n3c2Nc2ccc3c(c2)OCCO3)cc1,-6.68,
Cc1nc2ccc(S(=O)(=O)N(CC(=O)Nc3ccc(F)cc3)Cc3ccccc3)cc2s1,6.91,
Cc1ccc(C)c(N2CCN(S(=O)(=O)c3ccc4c(c3)oc(=O)n4C)CC2)c1,,14.6 µM (active)
Cn1ccc(NC(=O)Nc2ccc(Cl)cc2)n1,4.41,
CC(C)(C)OC(=O)N1CCN(C(=O)c2[nH]c(C(F)(F)F)nc2-c2ccccc2)CC1,-14.6,
CCOc1ccc(CCN2C(=O)C(=O)N([C@@H](Cc3ccc(O)cc3)CN3CCC[C@H]3CN3C(=O)C(=O)NC[C@@H]3CC(C)C)C[C@@H]2Cc2ccccc2)cc1,-3.43,
COc1cc(OC)c(NC(=O)N2CC3CCCN3c3ccccc32)cc1Cl (stereo not given),-18,
O=C(Nc1nnc(S(=O)(=O)N2CCCc3ccccc32)s1)c1cccc(F)c1,-5.74,
Cc1ccc(CNC(=O)CCc2c(C)nc3c(c(C)nn3-c3ccccc3)c2C)cc1,-3.47,
CCCn1c(NCc2ccccc2F)nc2ccccc21,-3.96,
Cc1nn(-c2ccccc2)nc1C(=O)OCC(=O)N1CCCCC1C (stereo not given),,23.1 µM (active)
O=C(c1ccc2c(c1)OCCO2)C1CCN(S(=O)(=O)c2cccc(F)c2)CC1,,20.6 µM (active)
Cc1cccc(C(=O)N[C@H](C(=O)NCc2cccs2)C(C)C)c1,,9.2 µM (active)
N#CCc1c[nH]c2ccc([N+](=O)[O-])cc12,16.4,
O=c1[nH]c(CN2CCOCC2)nc2cc(Cl)ccc12,-7.03,
Cc1ccc(NC(=O)Cn2cccc2C2=NC(c3ccccc3)CO2)c(C)c1 (stereo not given),,16.4 µM (active)
COc1cc(S(=O)(=O)N(Cc2cccs2)C2CC2)ccc1-n1cnnn1,,4.61 µM (active)

Compound,"activity change, negative = cytotoxicity [%]",Potency
CCN(CCN(C)C)C(=O)c1ccc2nc(C)c(N(C)C(=O)CCc3ccccc3)n2c1,4.85,
O=C(NCCCNC(=O)c1ccccc1Cl)c1cnccn1,0.177,
CN(c1ccccc1)S(=O)(=O)c1cc(C(=O)N2CCN(c3ncccn3)CC2)ccc1Cl,,2.91 µM (active)
Nc1ncnc2c1ncn2[C@@H]1O[C@H](C(=O)N2CCCN(Cc3ccccc3F)CC2)[C@@H](O)[C@H]1O,0.685,
C[C@@H]1Cn2cnc(C(=O)Nc3ccc(CNC(=O)OC(C)(C)C)cc3)c2C(=O)N1,-13.1,
Cc1ccc(-c2ccc(C3=CC(=O)CC(C)(C)C3=O)cc2)cc1,-4.78,
CN(C)c1nc(-c2cccnc2)nc(-c2ccc(Cl)cc2)c1C#N,-19.1,
CC(=O)C[C@@H]1OC[C@H](C)N1S(=O)(=O)c1ccc(C)cc1,-6.62,
C[C@H](CO)N1C[C@H](C)[C@@H](CN(C)S(=O)(=O)c2ccc(F)cc2)OCc2cnnn2CCCC1=O,11.7,
CCn1cc(C(=O)NCc2ccccc2)c(=O)c2cc(S(=O)(=O)N3CCCCC3)ccc21,-5.6,
Oc1c(C(c2ccccn2)N2CCOCC2)ccc2cccnc12 (stereo not given),-27.6,
CC(C)(C)OC(=O)N1CCC(c2c(C(=O)Nc3ccc4c(c3)OCO4)cnn2-c2ccccc2)CC1,-13.9,
CSc1ccc(S(=O)(=O)NC2CCCCC2)cc1,-15.7,
Cc1ccc(S(=O)(=O)NCCC(=O)NCc2ccc(Cl)cc2)cc1C,9.48,
CCn1c(=O)c(=O)n(CC)c2cc(N3CCCCC3)c(NC(=O)c3cccc(F)c3)cc21,-3.16,
COc1cccc(CNC(=O)CSc2c3c(nc4cc(Cl)ccc24)CCCC3)c1,-15.6,
CCN1CCCC1CNC(=O)c1ccc2c(c1)NC(=O)/C(=C\c1ccccc1F)S2 (stereo not given),-4.63,
CC1(C(=O)Nc2ccccc2Br)CCN1C(=O)CC1CC1 (stereo not given),4.78,
CCCCN1C(=O)C(CC(=O)NCc2cccs2)CC(C(=O)N2CCOCC2)=C1C (stereo not given),21.1,
C[C@H]1Cn2cnc(C(=O)N[C@H](C)c3ccccc3)c2C(=O)N1,-24.1,
